Measured values reported in PubChem BioAssay (EPA / NIEHS).
“And” between values parts separate entries of the source, which are not always exact repeats. Equal values may be shown once. A structure can be active in one record and inactive in another. The source made the active and inactive calls. Rule for the calls: active = hit-call score of the fitted dose curve at least 0.9, where 1 is the maximum; inactive = score below 0.9.

Experiment: ATG_CRE_CIS: Attagene CIS-FACTORIAL HepG2 Assay for human cAMP Responsive Element (CRE) binding protein 3 (AID 2282926)
Settings: HepG2 CRE cis-reporter, Attagene multiplexed mRNA; actives raise or lower the signal
Method: ATG_CIS is a cell-based, multiplexed-readout assay that uses HepG2, a human liver cell line, with measurements taken at 24 hours after chemical dosing in a 24-well plate.ATG_CRE_CIS is one of 52 assay component(s) measured or calculated from the ATG_CIS assay. It is designed to make measurements of mRNA induction, a form of inducible reporter, as detected with fluorescence intensity signals by Reverse transcription polymerase chain reaction (RT-PCR) and Capillary electrophoresis technology.Data from the assay component ATG_CRE_CIS was analyzed into 1 assay endpoint. This assay endpoint, ATG_CRE_CIS, was analyzed with bidirectional fitting relative to DMSO as the negative control and baseline of activity. Using a type of inducible reporter, measures of mRNA for gain or loss-of-signal activity can be used to understand the reporter gene at the transcription factor-level as they relate to the gene CREB3. Furthermore, this assay endpoint can be referred to as a primary readout, because this assay has produced multiple assay endpoints where this one serves a reporter gene function. To generalize the intended target to other relatable targets, this assay endpoint is annotated to the dna binding intended target family, where the subfamily is basic leucine zipper.
Human liver HepG2 cells are transiently transfected with multiple reporter transcription units (MRTUs) in 6-well plates using FuGene 6 reagent (Roche; 3 ml FuGene/1 mg DNA). The MRTU constructs are regulated by a cis-regulating element (promoter). […] A major difference between the CIS and TRANS system is that in CIS activities of endogenous TFs are measured, whereas the TRANS assay evaluates changes in activities of exogenous, chimeric NR-Gal4 proteins. […] At the end of 24 hour incubation, total RNA was isolated using TriZol reagent (Invitrogen). The isolated RNA is then reverse-transcribed using oligo(dT) primer and Mo-MLV reverse transcriptase (Invitrogen) with DNAse I (Ambion) treatment for 30 min. The one-tenth of the produced cDNA was amplified by PCR using Taq DNA polymerase (Invitrogen) and two reporter sequence-specific primers. The PCR products were fluorescently labeled by primer extension with 6-arboxyfluorescein (6-FAM) 5'-labeled reporter sequence-specific primer (2 min at 95 C, 20 s at 68 C and 10 min at 72 C) and these products were digested with 5U of HpaI (New England Biolabs) for 2h at 37 C. The fragments were purified using Qiaquick PCR columns (Qiagen), analyzed on an ABI 3130xL genetic analyzer (Applied Biosystems) with peak positions identified by using a set of X-rhodamine (ROX)-labeled MapMarker1000 molecular weight standards (BioVentures). The raw capillary electrophoresis data was processed using Attagraph software (Attagene).

| SMILES | AC50 | outcome |
| --- | --- | --- |
| S=C(S)NCCNC(=S)S.[Mn+2].[S-]C([S-])=NCCN=C([S-])[S-].[Zn+2] | 10.1 µM (active) and 9.92 µM (active) | inactive |
| C#CCOC(=O)[C@@H](C)Oc1ccc(Oc2ncc(Cl)cc2F)cc1 |  | inactive |
| CCCN(CCC)C(=O)SCC |  | inactive |
| c1ccc2[nH]c(-c3cscn3)nc2c1 |  | inactive |
| CCOC(=O)[C@H](C)Oc1ccc(Oc2nc3ccc(Cl)cc3o2)cc1 |  | inactive |
| CC(=O)S[C@@H]1CC2=CC(=O)CC[C@]2(C)[C@H]2CC[C@@]3(C)[C@@H](CC[C@@]34CCC(=O)O4)[C@H]12 | 25.5 µM (active) and 17.9 µM (active) and 3.75 µM (active) | inactive |
| CCN(Cc1c(F)cccc1Cl)c1c([N+](=O)[O-])cc(C(F)(F)F)cc1[N+](=O)[O-] |  | inactive |
| c1ccc(Nc2ccccc2)cc1 |  | inactive |
| O=C(Nc1ccc([N+](=O)[O-])cc1Cl)c1cc(Cl)ccc1O | 0.506 µM (active) |  |
| CCOC(=O)COc1cc(-n2ncc(C(F)(F)F)c(C)c2=O)c(F)cc1Cl |  | inactive |
| CCC(O)=C1C(=O)CC(C(=O)O)CC1=O (stereo not given) |  | inactive |
| C=CCOC(Cn1ccnc1)c1ccc(Cl)cc1Cl (stereo not given) | 12.9 µM (active) |  |
| CC(C)(c1ccc(O)cc1)c1ccc(O)cc1 | 64.3 µM (active) and 25.5 µM (active) and 22.7 µM (active) | inactive |
| CCCCCOC(=O)COc1cc(N2C(=O)C3=C(CCCC3)C2=O)c(F)cc1Cl |  | inactive |
| N#CSCSc1nc2ccccc2s1 | 18.2 µM (active) | inactive |
| CC(=O)[C@H]1CC[C@H]2[C@@H]3CCC4=CC(=O)CC[C@]4(C)[C@H]3CC[C@]12C |  | inactive |
| CC1(C)C(C=C(Cl)Cl)C1C(=O)OCc1cccc(Oc2ccccc2)c1 (stereo not given) |  | inactive |
| CSC(=O)c1cccc2nnsc12 |  | inactive |

| SMILES | AC50 | outcome |
| --- | --- | --- |
| CCCCCCC(C)OC(=O)COc1nc(F)c(Cl)c(N)c1Cl (stereo not given) |  | inactive |
| CC(C)CCCCCCc1ccc(O)cc1 | 17.3 µM (active) and 16.4 µM (active) | inactive |
| C#C[C@]1(O)CC[C@H]2[C@@H]3CCC4=CC(=O)CC[C@@H]4[C@H]3CC[C@@]21CC |  | inactive |
| COC(=O)c1ccccc1C(=O)O |  | inactive |
| O=C(O)c1ccccc1 |  | inactive |
| N[C@@H](Cc1cc(I)c(Oc2ccc(O)c(I)c2)c(I)c1)C(=O)O |  | inactive |
| CN(C)C(=O)Nc1ccc(Cl)c(Cl)c1 |  | inactive |
| CCNc1nc(N)nc(Cl)n1 |  | inactive |
| S=C([S-])NCCNC(=S)[S-].[Mn+2] |  | inactive |
| CCCCOC(=O)[C@@H](C)Oc1ccc(Oc2ccc(C(F)(F)F)cn2)cc1 |  | inactive |
| CCOC(=O)C(C)Oc1ccc(Oc2cnc3cc(Cl)ccc3n2)cc1 (stereo not given) |  | inactive |
| CCCN(CCC)c1c([N+](=O)[O-])cc(C(F)(F)F)c(N)c1[N+](=O)[O-] |  | inactive |
| CCCCC(CC)COC(=O)c1ccccc1C(=O)O (stereo not given) |  | inactive |
| CCCOC(=O)NCCCN(C)C |  | inactive |
| CCC(C)OC(=O)N1CCCCC1CCO (stereo not given) |  | inactive |
| O=C(O)C1(C(=O)Nc2ccc(Cl)cc2Cl)CC1 |  | inactive |
| CCCCOCCOCCOCc1cc2c(cc1CCC)OCO2 |  | inactive |
